From PubChem BioAssay (NCI)
Several values for one entry are separate records, joined by “and”; a condition that tells them apart may be missing. Identical values can stand only once. Compounds without any hit were thinned out: in the full panel of roughly 83,000, 20% have a hit.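 In brief: 96-well plates, 48 h treatment, single concentration, percent growth endpoint.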 Activity calls are given as the source filed them. The calls were made as follows: active = growth percent below 10; inactive = the rest.

What was measured:
Assay in all cases: NCI-60 one-dose screen, 48 h (100 = growth as untreated, 0 = no growth, -100 = all killed)
Conditions in all cases: 10 µM unless noted
HT29 colon = tested on: HT29 colon
SNB-19 CNS = tested on: SNB-19 CNS
U251 CNS = tested on: U251 CNS
PC-3 prostate = tested on: PC-3 prostate
SK-MEL-5 melanoma = tested on: SK-MEL-5 melanoma
UACC-62 melanoma = tested on: UACC-62 melanoma
LOX IMVI melanoma = tested on: LOX IMVI melanoma
SK-MEL-28 melanoma = tested on: SK-MEL-28 melanoma
SK-MEL-2 melanoma = tested on: SK-MEL-2 melanoma
EKVX NSCLC = tested on: EKVX NSCLC
SN12C renal = tested on: SN12C renal
UO-31 renal = tested on: UO-31 renal
CAKI-1 renal = tested on: CAKI-1 renal
A498 renal = tested on: A498 renal
CCRF-CEM leukemia = tested on: CCRF-CEM leukemia
MOLT-4 leukemia = tested on: MOLT-4 leukemia
SNB-75 CNS = tested on: SNB-75 CNS
TK-10 renal = tested on: TK-10 renal
ACHN renal = tested on: ACHN renal

Structure (SMILES) | growth (HT29 colon) | growth (SNB-19 CNS) | growth (U251 CNS) | growth (PC-3 prostate) | growth (SK-MEL-5 melanoma) | growth (UACC-62 melanoma) | growth (LOX IMVI melanoma) | growth (SK-MEL-28 melanoma) | growth (SK-MEL-2 melanoma) | growth (EKVX NSCLC) | growth (SN12C renal) | growth (UO-31 renal) | growth (CAKI-1 renal) | growth (A498 renal) | growth (CCRF-CEM leukemia) | growth (MOLT-4 leukemia) | growth (SNB-75 CNS) | growth (TK-10 renal) | growth (ACHN renal)
CC(C)(C)OC(=O)CC1(O)CCCCC1 | 111% (inactive) | 106% (inactive) | 104% (inactive) | 96.8% (inactive) | 95.7% (inactive) | 103% (inactive) | 102% (inactive) | 105% (inactive) | 107% (inactive) | 102% (inactive) | 100% (inactive) | 101% (inactive) | 100% (inactive) | 84.6% (inactive) | 106% (inactive) | 108% (inactive) | – | – | –
Cc1cc2nc3ccc(=[N+](C)C)cc-3sc2cc1N | 3.91% (active) and 19.4% (inactive) | -17.2% (active) and -4.45% (active) | 1.01% (active) and -31% (active) | -1.87% (active) and -5.43% (active) | -92.2% (active) and -90.1% (active) | -31.9% (active) and 23.3% (inactive) | -19.1% (active) and -29.2% (active) | -9.76% (active) and 20.1% (inactive) | -33.5% (active) and 20.3% (inactive) | 38.7% (inactive) and 24.3% (inactive) | -65.9% (active) and -66.4% (active) | 8.95% (active) and 36.6% (inactive) | – | 74.9% (inactive) and 65.4% (inactive) | -7.13% (active) and -12.1% (active) | -10.7% (active) and -19.8% (active) | 88.2% (inactive) and 22.1% (inactive) | -12.3% (active) and 14.7% (inactive) | -73.1% (active) and 9.45% (active)
NCCSSC/C=C\CSSCCN | 106% (inactive) | 105% (inactive) | 92.1% (inactive) | 78.3% (inactive) | 97.2% (inactive) | 105% (inactive) | 97.5% (inactive) | 115% (inactive) | 113% (inactive) | 123% (inactive) | 98.6% (inactive) | 80% (inactive) | 101% (inactive) | 88.9% (inactive) | 95.8% (inactive) | 98% (inactive) | 91.6% (inactive) | 107% (inactive) | 110% (inactive)
COc1ccccc1OCC(O)CO (configuration not stated) | 100% (inactive) and 103% (inactive) | 96.4% (inactive) and 84.9% (inactive) | 96.9% (inactive) and 81.3% (inactive) | 52.3% (inactive) and 91.5% (inactive) | 104% (inactive) and 100% (inactive) | 100% (inactive) | 99.5% (inactive) and 100% (inactive) | 95.5% (inactive) and 108% (inactive) | 98.3% (inactive) and 110% (inactive) | 102% (inactive) and 83.5% (inactive) | 95.2% (inactive) and 103% (inactive) | 87.6% (inactive) and 96.4% (inactive) | 90.8% (inactive) | – | 98.5% (inactive) and 97.1% (inactive) | 144% (inactive) and 121% (inactive) | 87.7% (inactive) and 90.7% (inactive) | 98% (inactive) | 102% (inactive) and 110% (inactive)
O=C(O)Cc1cc(=O)[nH]n(-c2ccccc2)c1=O | 103% (inactive) | 119% (inactive) | 99.9% (inactive) | 94% (inactive) | 107% (inactive) | 101% (inactive) | 100% (inactive) | 110% (inactive) | 116% (inactive) | 96% (inactive) | 97.9% (inactive) | 101% (inactive) | 83.5% (inactive) | 97.6% (inactive) | 112% (inactive) | 88.3% (inactive) | 91.3% (inactive) | 102% (inactive) | 105% (inactive)
N#Cc1ccc(/C=C/C(=O)c2ccccc2)cc1 | 12% (inactive) and 70.5% (inactive) | 89.9% (inactive) | 33.2% (inactive) and 62.5% (inactive) | 52.2% (inactive) | 90.9% (inactive) and 102% (inactive) | 91.3% (inactive) and 89.9% (inactive) | 28% (inactive) and 82% (inactive) | 124% (inactive) and 93.1% (inactive) | 90.7% (inactive) | 95.9% (inactive) and 111% (inactive) | 96.2% (inactive) and 92.6% (inactive) | -37.5% (active) | – | 112% (inactive) and 84.1% (inactive) | 17.6% (inactive) and 3.61% (active) | -35.1% (active) and 29.4% (inactive) | 87.3% (inactive) | 98.9% (inactive) and 55.8% (inactive) | 112% (inactive) and 92.9% (inactive)
CN(C)CC(CN(C)C)C(O)c1ccccc1 (configuration not stated) | 100% (inactive) | 109% (inactive) | 99.5% (inactive) | 101% (inactive) | 106% (inactive) | 106% (inactive) | 97.8% (inactive) | – | 94.4% (inactive) | 96.1% (inactive) | 103% (inactive) | 96.1% (inactive) | 98.2% (inactive) | 109% (inactive) | 104% (inactive) | 106% (inactive) | 94.5% (inactive) | 89.5% (inactive) | 105% (inactive)
O=C(O)c1cccc(Br)c1 | 101% (inactive) and 94.4% (inactive) | 108% (inactive) and 105% (inactive) | 103% (inactive) and 90.7% (inactive) | 95% (inactive) and 97.6% (inactive) | 104% (inactive) and 109% (inactive) | 103% (inactive) and 102% (inactive) | 95.8% (inactive) and 99.3% (inactive) | 112% (inactive) and 115% (inactive) | 105% (inactive) | 105% (inactive) and 101% (inactive) | 104% (inactive) | 68.5% (inactive) and 88.8% (inactive) | 102% (inactive) and 99% (inactive) | 99.8% (inactive) and 83% (inactive) | 99.7% (inactive) and 101% (inactive) | 85.9% (inactive) and 96.2% (inactive) | 91.5% (inactive) and 99.7% (inactive) | – | 107% (inactive) and 108% (inactive)
CC(C)(C)C1CCC(=NO)CC1 (configuration not stated) | 95% (inactive) | 96% (inactive) | 99.9% (inactive) | 86.7% (inactive) | 104% (inactive) | 99.4% (inactive) | 99.8% (inactive) | 110% (inactive) | 94.5% (inactive) | 102% (inactive) | 103% (inactive) | – | 97.2% (inactive) | 97.4% (inactive) | 99.8% (inactive) | 123% (inactive) | 85.6% (inactive) | 108% (inactive) | 105% (inactive)
